Screens: PubChem, National Center for Advancing Translational Sciences (NCATS)
NPC1 promoter act: activates the NPC1 promoter; Huh7 NPC1 promoter luciferase reporter, 24 h; Potency, µM (titrated, usually from 9.22 µM), for inactives: at the top dose activation, most hits filed as activators; actives 2.4% (n = 320,000); AID 485313; note: % of control where 0% means no effect; nearly all actives have a fitted effect of over 60% in size
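Stably transfected Huh7 (NPC1 promoter→luciferase), 1500 cells/well in Opti-MEM + 10% FBS, 2 h settle, then compound 24 h at 37 °C. Luminescence after 10 min with Amplite reagent.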
Rab9 promoter act: activators of Rab9 promoter. actives 2.8% (n = 320,000). Potency, µM (highest dose often 9.22 µM), without a hit: top-dose activation, negative = inhibition, hits mostly activators. Huh7 Rab9 promoter-luciferase reporter, luminescence, 24 h. AID 485297; note: % of control where 0% means no effect; nearly all actives have a fitted effect of over 60% in size
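Steps: seed 1500 Huh7 Rab9-luc cells per well, rest 2 h at 37 °C; add compound in DMSO; incubate 24 h; add luciferase reagent, 10 min ambient; read luminescence.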
Luc counter: Kinase-Glo luciferase inhibition (counter-screen); Potency, µM (series often up to 38.3 µM), for the others: top-dose activity change, negative = inhibition, most hits filed as inhibitors; Kinase-Glo luciferase, ATP luminescence, 8 min; actives 0.28% (n = 200,000); note: % is set by controls: 0 for no effect and ±100 for the full control effect; nearly all actives have a fitted effect of over 60% in size
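Substrate mix (final 50 mM imidazole pH 7.2, 50 mM KCl, 7 mM MgCl2, 10 uM ATP, 0.01% Tween 20, 0.05% BSA) plus pin-tool compound, then Kinase-Glo detection mix; 8 min ambient, luminescence read.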
FLuc modulator: firefly luciferase modulation, counter-screen for miR-21 project. Potency, µM (series often up to 57.5 µM), without a hit: at the top dose activity change, negative = inhibition, usual class: inhibitors. actives 6.9% (n = 360,000). P08659. AID 588342. purified FLuc, Km substrates, luminescence inhibition;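 note: plate controls were vehicle for no effect and reference inhibitor for full effect; nearly all actives have a fitted effect of over 55% in size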
Target sequence (P08659 whole entry, looked up): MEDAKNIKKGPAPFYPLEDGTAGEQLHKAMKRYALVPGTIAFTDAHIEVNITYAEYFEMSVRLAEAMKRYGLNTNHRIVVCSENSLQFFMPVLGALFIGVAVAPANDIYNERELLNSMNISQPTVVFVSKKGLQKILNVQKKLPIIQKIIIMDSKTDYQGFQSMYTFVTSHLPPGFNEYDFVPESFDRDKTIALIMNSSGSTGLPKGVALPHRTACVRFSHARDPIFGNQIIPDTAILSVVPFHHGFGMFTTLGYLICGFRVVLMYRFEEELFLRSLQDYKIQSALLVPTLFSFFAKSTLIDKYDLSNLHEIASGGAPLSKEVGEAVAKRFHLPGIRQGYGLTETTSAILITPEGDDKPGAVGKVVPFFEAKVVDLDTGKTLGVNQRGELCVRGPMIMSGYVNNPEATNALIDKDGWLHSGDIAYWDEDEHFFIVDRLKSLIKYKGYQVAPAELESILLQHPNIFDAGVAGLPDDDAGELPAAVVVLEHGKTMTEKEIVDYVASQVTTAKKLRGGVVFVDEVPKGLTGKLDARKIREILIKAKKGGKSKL
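Biochemical qHTS of compounds, final roughly 60 µM downward over six points, against 10 nM purified firefly luciferase using Km concentrations of substrates (10 uM D-luciferin, 10 uM ATP) in Tris acetate pH 7.5 buffer; luminescence output.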
SMN2 splice enh: increases expression of the SMN2 splice variant; HEK293 SMN2-luciferase splicing reporter, luminescence, 30-36 h; Potency, µM (titrated, usually from 46.1 µM), for inactives: top-dose activity change, positive = activation, actives largely listed as activators; actives 2.8% (n = 210,000); note: % of control where 0% means no effect; nearly all actives have a fitted effect of over 55% in size
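qHTS luciferase splicing reporter: luminescence rises when SMN2 exon 7 is included in transfected HEK293 cells. Compound exposure lasted 30-36 h at 37C, with 4.5 mM final sodium butyrate as control, followed by a ONE-Glo read.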
ELG1 genotoxic: genotoxicity induction in ELG1-luciferase HEK293T cells. Potency, µM (series often up to 46 µM), inactives show at the top dose activity change, positive = activation, actives largely listed as activators. AID 504466. actives 1.3% (n = 330,000). HEK293T ELG1-luciferase reporter, luminescence, 16 h; note: % of control where 0% means no effect; nearly all actives have a fitted effect of over 60% in size
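HEK293T cells expressing luciferase-tagged ELG1 were treated with compound or DMSO for 16 hr at 37°C. Luciferase activity was then read after 30 min with ONE-Glo at room temperature; rising signal flags genetic stress.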
The depositor's hits bear a star; ? = inconclusive; . = not tested or not shown; [ ] = remark or other dose. A selection: hits, their analogues and other compounds. The true share with any hit is near 7.5%. Calls come from the whole dose curve; as a rule, active = well fitted curve in the direction sought with a large enough effect; inconclusive = small, poorly fitted or top-dose-only effect, or another doubt; inactive = no such curve, though single readings can be large; an effect the other way counts as inactive or inconclusive. Potency is the fitted concentration of half-maximal effect.

SMILES	NPC1 promoter act	Rab9 promoter act	Luc counter	FLuc modulator	SMN2 splice enh	ELG1 genotoxic
COc1ccccc1NCC(=O)c1ccc(Cl)cc1	1%	10%	.	17µM*	.	0%
COc1cc(C(=O)Nc2ccc(-n3cnnn3)c(C)c2)cc(OC)c1OC	-1%	-1%	2%	?	26%	9%
O=C(OCC(=O)N1CCCCC1)c1c[nH]c2ccccc12	24%	?	.	17µM*	.	?
COc1ccc(C(=O)N2CCN(CCc3ccccc3)CC2)cc1[N+](=O)[O-]	0%	3%	.	4%	.	-5%
O=C(NC1CCCCC1)c1cc(-c2ccccc2Cl)on1	?	2.8µM*	.	?	.	21µM*
O=C(Nc1ccc(C(=O)N2CCCC2)cc1)c1ccc2c(c1)OCO2	?	?	13µM*	15µM*	16%	?
COc1ccccc1C(=O)Nc1cccc(-c2cn3ccsc3n2)c1	9%	13%	1%	4.3µM*	18%	-7%
COc1cc(SC)ccc1C(=O)NCCOc1ccc(Cl)cc1	0%	1%	3%	-16%	-11%	-2%
COc1ccc(NC(=S)N2CCCC(c3nc4ccc(C)cc4[nH]3)C2)cc1 (stereo unspecified)	-1%	-6%	0%	13µM*	.	-2%
CCOC(=O)C1C(=O)C=C(Nc2ccccc2F)CC1c1ccccc1 (stereo unspecified)	?	?	3%	17µM*	?	12%
Nc1c(C(=O)c2ccccc2)sc2nsc(SCCN3CCCC3)c12	-4%	23%	.	24µM*	.	8%
O=C(c1cnn(-c2ccccc2)c1)c1ccccc1O	?	3.2µM*	-14%	2.4µM*	?	?
COc1ccc(-n2c(=O)c(-c3cccs3)nc3cnc(N4CCNCC4)nc32)cc1	.	.	-3%	.	-117%	.
C/C(=N/NC(=O)c1ccc(C)s1)c1cccc(NC(=O)COc2ccc(Cl)cc2Cl)c1	0.56µM*	0.5µM*	-2%	2.1µM*	5%	17%
CC(=O)Nc1ccc(S(=O)(=O)NC2CC(=O)N(c3ccc(C)cc3)C2)cc1 (stereo unspecified)	-4%	0%	.	-1%	.	2%
CCN(CC)C(=O)C1CCCN(c2ncnc3c2nc2n3CCCCC2)C1 (stereo unspecified)	.	.	.	-3%	.	.
CCCOc1ccc(N2C(=O)CC(SCC(N)C(=O)OCC)C2=O)cc1 (stereo unspecified)	-3%	0%	.	4%	.	-1%
Cc1cc(C(=O)OC2CCOC2=O)c2ccccc2n1 (stereo unspecified)	2%	-1%	0%	1%	-11%	-1%
O=C(O)c1ccccc1NC(=S)NC(=O)c1cccc2ccccc12	-3%	-3%	0%	-19%	3%	-2%
CS(=O)(=O)CC(=O)Nc1ccc2nc3n(c(=O)c2c1)CCCCC3	4%	-1%	.	-4%	.	-19%
O=C(Nc1ccccc1)c1ccc(-c2ccc(F)cc2)s1	?	?	-5%	?	?	7.3µM*
CN(C)c1nc(NCc2ccccc2)nc(N/N=C/c2ccccc2F)n1	-2%	0%	2%	-6%	-15%	-11%
Cc1ccc(OC(=O)c2cccc([N+](=O)[O-])c2)c(-n2nc3ccccc3n2)c1	3.5µM*	2.8µM*	0%	?	13µM*	?
CCN1CCN(S(=O)(=O)c2ccc(Cl)c(C(=O)NCCc3ccccc3)c2)CC1	?	?	.	?	.	16µM*
COc1ccc(C(=O)Cc2ccc(F)cc2)c(OC)c1	?	?	-8%	17µM*	?	?
SMILES	NPC1 promoter act	Rab9 promoter act	Luc counter	FLuc modulator	SMN2 splice enh	ELG1 genotoxic
CC1(c2ccc3c(c2)OCCO3)NC(=O)N(CC(=O)Nc2ccccc2SCC#N)C1=O (stereo unspecified)	-5%	3%	.	-5%	.	-2%
CC1=C([N+](=O)[O-])C(c2ccc(Cl)cc2)NC(=O)N1 (stereo unspecified)	-3%	-3%	.	0%	.	6%
O=C(Nc1nc2ccc(S(=O)(=O)N3CCCCC3)cc2s1)c1cccnc1	4%	-4%	-3%	?	-7%	-1%
c1ccc2c(c1)oc1c(Nc3ccc4c(c3)OCO4)ncnc12	1.4µM*	1µM*	-10%	2.1µM*	?	5.8µM*
COc1ccc(CNC(=O)c2oc3ccc(S(=O)(=O)N4CCOCC4)cc3c2C)cc1	29%	-8%	.	2%	.	-26%
Cc1c(C(=O)Nc2ccc(F)cc2F)nnn1-c1ccccc1Br	.	.	.	-1%	.	.
C/C(=N/NC(=O)c1ccc(Br)o1)c1ccncc1	2%	-2%	-3%	?	6%	1%
COc1ccc(SCCN2CC[C@@H](C)CCC2=O)cc1	15%	18%	.	?	.	7%
Oc1ccccc1/C=N/NC(=S)NC1CC2CCC1C2 (stereo unspecified)	2µM*	2.8µM*	.	27µM*	.	12%
COc1ccc(/C=C/C(=O)Nc2cc(=O)n(C)c(=O)n2C)cc1	1%	-1%	-7%	9.5µM*	7%	13%
Cn1c(CCNC(=O)c2ccccc2)nc2cc(NC(=O)c3ccco3)ccc21	21%	28%	-2%	?	27%	?
Cc1ccc(C(=O)NC(=S)Nc2ccccc2C(F)(F)F)cc1C	3%	-2%	0%	24µM*	-17%	1%
C=C(C)CSc1nnc2n(N)c(=O)c3ccccc3n12	20%	?	-2%	17µM*	18%	?
O=C(Nc1cccc(F)c1)Nc1cccc(Cl)c1	29%	?	.	24µM*	.	-2%
CC(C)(C)c1ccc(C(=O)Nc2ccc(NC(=O)C(=O)O)cc2)o1	1%	-3%	-3%	9.5µM*	6%	-2%
O=C(/C=C/c1ccc2c(c1)OCO2)NCc1ccco1	-1%	-1%	-2%	?	27%	14%
COc1cc(OC)cc(C(=O)NCCS(=O)(=O)N2CCN(Cc3ccccc3)CC2)c1	-1%	-2%	.	7%	.	0%
O=C(NCCSc1ccccc1)c1ccccc1Cl	2.5µM*	3.2µM*	-4%	7.6µM*	11µM*	13µM*
Oc1ccc(N=Nc2n[nH]c(-c3ccc(Cl)cc3)n2)cc1	5%	1%	7%	12µM*	20µM*	3%
Cc1nn(C)c(C)c1S(=O)(=O)NCCc1ccc(Cl)cc1	-7%	0%	.	-2%	.	-1%
O=C(/C=C/Nc1cccc([N+](=O)[O-])c1)c1cccs1	21%	3.2µM*	-11%	1.7µM*	16µM*	?
CCS(=O)(=O)c1ccc2oc(Nc3ccccc3Br)nc2c1	2.5µM*	2µM*	.	9.5µM*	.	10µM*
C=CCN1C(=O)C(CC(=O)NCC)SC1=Nc1ccccc1OC (stereo unspecified)	-5%	-3%	.	0%	.	4%
